The structures appear in SMILES notation. Among all 1,000 compounds or so, about 250 (25%) were called active. Not shown: some 31% with an inconclusive outcome. Not all results are given here. Potency and affinity values are given separately. A number with no mark means an inactive call. No rule for the calls is given here. Numbered stars: 1 amine (or outer) side, 2 acyl side, 3 side chain; on linkers, the order of the positions; unused ones are H or OH. Bridge positions count the residues as written; N and C are the ends. Square brackets hold non-standard residues; d marks the D form. Side chains are listed from the residue outwards. Peptide text beside a SMILES is read from it. * marks the point of attachment. ξ: configuration not given here. Ethylenediamine = C(CN[*:2])N[*:1]; Heptanoyl(6-Me) = CC(C)CCCCC(=O)*; Hyp = O=C(O)[C@@H]1C[C@@H](O)CN1; Phg = N[C@H](C(=O)O)c1ccccc1; CO = O=C([*:1])[*:2]; ξDab = NCCC(N)C(=O)O; ξT = CC(O)C(N)C(=O)O; Bn = c1ccc(C*)cc1

The nature of this experiment: T. gondii intracellular growth, IFN-gamma absent, dose response, cell-based (AID 1259420).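 Also: host cells were HeLa; final incubation lasted 72 hours.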 Particulars: Toxoplasma gondii growth in host cells, no IFN-gamma.

Take `CC(=O)O[C@H]1C[C@@H](OC(C)=O)C(C)(C)C2C[C@@H](OC(C)=O)[C@@]3(C)C4=CC(=O)O[C@@H](c5ccoc5)[C@]4(C)CCC3[C@]21C` (stereo not given in full): the max activity (at 19.5 µM unless noted) was -6.69% [at 0.16 µM]. As to `O=C(C[C@@H]1CC[C@@H]2[C@H](COC[C@H](O)CN2C(=O)c2cc(Cl)cc(Cl)c2)O1)N1CCc2ccccc2C1`, the max activity (at 19.5 µM unless noted) was 9.95%.

For the compound `C/C=C/c1ccc(C2[C@@H]3CN(Cc4cccc(OC)c4)C[C@H]2N3)cc1` (stereo not given in full), the max activity (at 19.5 µM unless noted) is 25.8% [at 1.2 µM]. Turning to `O=C(Nc1cccc(F)c1)N1CCCCN2[C@H](C1)[C@H](c1ccc(C#Cc3cccnc3)cc1)[C@@H]2CO`, where the note is “at 19.5 µM unless noted”, the max activity was -11.5% [at 21 µM]. Take `O=C(Nc1cccc(F)c1)N1CCCCN2[C@@H](CO)[C@@H](c3ccc(C#Cc4cccnc4)cc3)[C@@H]2C1`: the max activity (at 19.5 µM unless noted) is 16.4% [at 0.6 µM]. For the compound `CC(C)CCN1Cc2c(C(=O)Nc3cccc(F)c3)ncn2-c2ccccc2S1(=O)=O`, the max activity (at 19.5 µM unless noted) is 27% [at 10 µM]. Regarding `COc1ccccc1NC(=O)N1CC(=O)N2[C@H](C1)[C@@H](c1ccc(C#CC(C)C)cc1)[C@@H]2CO`, the max activity (at 19.5 µM unless noted) is -5.1% [at 5 µM]. On to `OC[C@@H]1Nc2ccc(C#Cc3ccc(F)cc3)cc2[C@@H]2[C@H]1CCN2Cc1ccc2c(c1)OCO2`, for which, where the note is “at 19.5 µM unless noted”, the max activity was 6.67% [at 1.2 µM]. With `O=C(c1ccc2c(c1)OCO2)N1CC[C@@H]2[C@H](CO)Nc3ccc(C#Cc4ccccc4)cc3[C@@H]21`, for the setting “at 19.5 µM unless noted”, the max activity was 15.9%. Still for that read-out and setting: with `N#Cc1ccc(-c2ccc([C@@H]3[C@H]4CNC[C@@H]3N4Cc3ccc4c(c3)OCO4)cc2)cc1` the figure was 27.3% [at 10 µM]; with `COCCO[C@H]1CCN(Cc2c(C)noc2C)[C@H]1Cc1ccccc1`, -15.1% [at 10 µM]. Same read-out and setting: next, `NCCCC[C@@H]1NC(=O)[C@@H](Cc2c[nH]c3ccccc23)NC(=O)[C@H](c2ccccc2)NC(=O)[C@@H]2C[C@@H](OC(=O)NCCN)CN2C(=O)[C@H](Cc2ccccc2)NC(=O)[C@H](Cc2ccc(OCc3ccccc3)cc2)NC1=O` (cyclo([Hyp]([CO-Ethylenediamine])[Phg][dW]KY(Bn)F)): -6.82% [at 1.2 µM]; `CCCCC[C@H](CC(=O)NO)C(=O)N[C@H](C(=O)N1CCC[C@H]1CO)C(C)C`: -4.64% [at 1.2 µM]. Take `O=C(C[C@H]1CC[C@H]2[C@@H](COC[C@@H](O)CN2Cc2ccc(Oc3ccccc3)cc2)O1)N1CCN(c2ccccc2)CC1`: the max activity (at 19.5 µM unless noted) is -8.77% [at 10 µM]. For the compound `Nc1c(-c2nnc(-c3ccccc3)o2)sc2nc(-c3ccccc3)cc(-c3ccccc3)c12`, the max activity (at 19.5 µM unless noted) is -6.07% [at 0.6 µM]. With `CCN(CC)CCOC(=O)C(c1ccccc1)C1CCCCC1` (stereo not given), the max activity (at 19.5 µM unless noted) was 16.1% [at 10 µM]. For `COc1ccc(Cc2nnc(NC(=O)CC(C)C)s2)cc1`, for the setting “at 19.5 µM unless noted”, the max activity was 16.7% [at 10 µM]. With `COCC12CCCOC1CCN(S(=O)(=O)c1cn(C)cn1)C2` (stereo not given), the max activity (at 19.5 µM unless noted) was -11.3% [at 2.6 µM].

Regarding `CC(C)C#Cc1ccc([C@@H]2[C@@H](CO)N3C(=O)CN(S(=O)(=O)c4ccccc4)C[C@H]23)cc1`, the max activity (at 19.5 µM unless noted) was 8.39%. For the compound `Cc1ccc(S(=O)(=O)N2CC[C@@H]3[C@H](CO)Nc4ccc(-c5cccc(C(=O)N(C)C)c5)cc4[C@@H]32)cc1`, the max activity (at 19.5 µM unless noted) is 15.5%. Regarding `O=C(C[C@H]1CC[C@@H]2[C@H](COC[C@H](O)CN2C(=O)c2cc(Cl)cc(Cl)c2)O1)N1CCc2ccccc2C1`, the max activity (at 19.5 µM unless noted) is 6.12% [at 2.6 µM]. As for `c1ccc(-c2ccc([C@H]3[C@H]4CNC[C@@H]3N4Cc3cc(-c4ccccc4)on3)cc2)cc1`, where the note is “at 19.5 µM unless noted”, the max activity was 21.8% [at 21 µM]. `COc1ccc(S(=O)(=O)N(C)C[C@H]2Oc3c(NC(=O)c4nc5ccccc5s4)cccc3C(=O)N([C@@H](C)CO)C[C@H]2C)cc1`: the max activity (at 19.5 µM unless noted) is 5.87% [at 5 µM]. Turning to `Cc1ccc(S(=O)(=O)Nc2ccc3c(c2)C(=O)N([C@@H](C)CO)C[C@H](C)[C@H](CN(C)Cc2ccc(C(F)(F)F)cc2)O3)cc1`, the max activity (at 19.5 µM unless noted) was 18.3%. For the compound `OC[C@@H]1[C@@H](c2ccc(-c3cccc(F)c3)cc2)[C@@H]2CN(Cc3cncnc3)CCCCN12`, the max activity was -7.4% (at 1.2 µM) and 16.1% (at 19.5 µM). For the compound `Cc1ccc(CN2CC[C@H]3CO[C@@H](CNC(=O)C4CC4)[C@@H]3C2)cc1`, the max activity (at 19.5 µM unless noted) was -26.4% [at 10 µM]. Regarding `CC(C)CCCCC(=O)NC(CCN)C(=O)NC(C(=O)NC(CCN)C(=O)NC1CCNC(=O)C(C(C)O)NC(=O)C(CCN)NC(=O)C(CCN)NC(=O)[C@H](CC(C)C)NC(=O)[C@@H](CC(C)C)NC(=O)C(CCN)NC1=O)C(C)O` (stereo partly drawn) ({Heptanoyl(6-Me)}-[ξDab][ξT][ξDab][ξDab][ξDab][dL]L[ξDab][ξDab][ξT]; lactam 4-C), the max activity (at 19.5 µM unless noted) is -5.41% [at 2.6 µM]. For `O=C(C1CCCCC1)N1[C@@H](CO)[C@@H]2c3ccccc3N(S(=O)(=O)c3ccccc3)C[C@@H]21`, the max activity (at 19.5 µM unless noted) was 7.57%.

For `O=C(NC1CCCC1)N1[C@@H]2CNC[C@H]1C2c1ccc(-c2cccnc2)cc1` (stereo not given in full), for the setting “at 19.5 µM unless noted”, the max activity was -14.9% [at 10 µM]. Turning to `CN(C)C(=O)c1cccc(-c2ccc3c(c2)[C@H]2[C@H](CCN2C(=O)Cc2ccccc2)[C@@H](CO)N3)c1`, the max activity (at 19.5 µM unless noted) was -6.17% [at 10 µM]. For the compound `CN(C)C(=O)c1cccc(-c2ccc3c(c2)[C@@H]2[C@@H](CCN2C(=O)Cc2ccccc2)[C@H](CO)N3)c1`, the max activity (at 19.5 µM unless noted) was 13.7% [at 21 µM]. On to `O=C(Cc1cccnc1)N1CC(=O)N2[C@@H](CO)[C@H](c3ccc(C#CC4CCCCC4)cc3)[C@@H]2C1`, for which the max activity (at 19.5 µM unless noted) was -4.29% [at 10 µM]. Consider `CC(C)NC(=O)N1CC(=O)N2[C@H](C1)[C@@H](c1ccc(/C=C/c3ccccc3)cc1)[C@@H]2CO`, for which the max activity (at 19.5 µM unless noted) was 11.9% [at 5 µM]. In the case of `CN(C)C(=O)c1cc2c(nc1NCC1CC1)CCN(Cc1ccccn1)CC2`, the max activity (at 19.5 µM unless noted) was -6.11% [at 10 µM]. As for `CC(C)CN(C[C@@H](O)[C@H](Cc1ccccc1)NC(=O)O[C@H]1CO[C@H]2OCC[C@H]21)S(=O)(=O)c1ccc(N)cc1`, where the note is “at 19.5 µM unless noted”, the max activity is 6.05% [at 1.2 µM]. The same measure, in the same setting: with `O=C(C1CC1)N1C[C@@H]2N[C@H](C1)C2c1ccc(/C=C/c2ccccc2)cc1` (stereo not given in full) the figure was 27.3%. As to `COc1ccc(-c2ccc(C3[C@@H]4CN(C(=O)c5cnccn5)C[C@H]3N4)cc2)cc1` (stereo not given in full), the max activity (at 19.5 µM unless noted) is 19.9%. For the compound `COc1ccccc1-c1ccc(C2[C@@H]3CN(C(=O)c4ccncc4)C[C@H]2N3)cc1` (stereo not given in full), the max activity (at 19.5 µM unless noted) is -11% [at 5 µM]. Turning to `Cc1csc([C@H]2C[C@H]3CCN(C(=O)c4cnccn4)C[C@@H]3O2)n1`, the max activity (at 19.5 µM unless noted) is -12.1%. Turning to `CC(C)CNC(=O)c1cc(-c2ccn(CC3CC3)n2)n2ccccc12`, for the setting “at 19.5 µM unless noted”, the max activity was 21.6%. On to `Cc1ccc(S(=O)(=O)N2CCC3(CC2)OC(C(=O)N(C)C)Cn2ccnc23)cc1` (stereo not given), for which, where the note is “at 19.5 µM unless noted”, the max activity was -17%. With `O=C(NC1CCCC1)N1CC[C@H]2CN(Cc3cccc(Cl)c3)S(=O)(=O)[C@@H]2CC1`, the max activity (at 19.5 µM unless noted) is -17.4%. Still for that read-out and setting: with `CN(C)C(=O)CN1C[C@@H]2CCN(C(=O)Nc3ccccc3Cl)CC[C@H]2S1(=O)=O` the figure was 7.52% [at 2.6 µM]. For `CC(C)n1c(C(=O)N2CCN(c3ccncc3)CC2)cc2c1c1ccccc1n2C`, the max activity (at 19.5 µM unless noted) was 37.4%. On the same count and under the same terms, next, `COc1ccccc1C#Cc1ccc([C@@H]2[C@H](CO)N3CCCCN(C(=O)C4CCC4)C[C@@H]23)cc1`: 17.3%. As for `CS(=O)(=O)N1CCO[C@@H]2CN(C(=O)Cc3ccccn3)CC[C@H]2C1`, the max activity (at 19.5 µM unless noted) was -18.9% [at 1.2 µM].

As to `Cn1c([N+](=O)[O-])cnc1COC(N)=O`, the max activity (at 19.5 µM unless noted) was -13.4% [at 0.6 µM]. On the same count and under the same terms, next, `N#C[C@H]1N[C@@H](CO)[C@@H]1c1ccc(C#CC2CCCCC2)cc1`: 28% [at 21 µM]. Consider `C=CC[C@@H]1CC=C[C@@H](C)N1C(=O)CCn1c(C)cc(C)nc1=O`, for which the max activity reads like this: (at 0.16 µM) 10.8%; (at 10 µM) -10.5%.

Regarding `Oc1[nH]c2ccccc2c1N=Nc1nc(Nc2ccccc2)nc(N2CCOCC2)n1`, where the note is “at 19.5 µM unless noted”, the max activity was -17.4% [at 5 µM]. For `COc1cccc(-c2ccc3c(c2)[C@H]2[C@H](CCN2S(=O)(=O)c2ccccc2F)[C@H](CO)N3)c1`, for the setting “at 19.5 µM unless noted”, the max activity is 10%.

Turning to `O=C(c1cnccn1)N1CC(=O)N2[C@H](C1)[C@H](c1ccc(/C=C/c3ccccc3)cc1)[C@@H]2CO`, the max activity (at 19.5 µM unless noted) is 11.5% [at 0.16 µM]. For `O=S1(=O)c2ccccc2OCC2(CCN(Cc3ccc(F)cc3)CC2)CN1CC1CC1`, the max activity (at 19.5 µM unless noted) is 28.5%. For `COCC#Cc1ccc([C@H]2[C@H](CO)N3CCCCN(C(=O)NC4CCCC4)C[C@@H]23)cc1`, the max activity (at 19.5 µM unless noted) is -13.1% [at 10 µM].

Consider `O=C(Nc1ccc2c(c1)OCO2)N1C[C@@H]2N[C@H](C1)C2c1ccc(C=Cc2ccccc2)cc1` (stereo not given in full), for which the max activity (at 19.5 µM unless noted) is 38% [at 10 µM]. For the compound `CN1C(=O)c2cc(NC(=O)c3cccc(F)c3)ccc2OC[C@@H]2O[C@@H](CC(=O)NCC3CCCCC3)CC[C@@H]21`, the max activity (at 19.5 µM unless noted) is -20.9% [at 2.6 µM].

Regarding `COc1cccc(C(=O)Nc2ccc3c(c2)C(=O)N(C)[C@H]2CC[C@@H](CC(=O)N[C@@H](C)c4ccccc4)O[C@H]2CO3)c1`, the max activity (at 19.5 µM unless noted) is 8.03% [at 0.3 µM]. Turning to `CN1C(=O)c2cc(NC(=O)c3cccc(F)c3)ccc2OC[C@H]2O[C@@H](CC(=O)NCC3CCCCC3)CC[C@@H]21`, where the note is “at 19.5 µM unless noted”, the max activity was -18% [at 2.6 µM].

For `CN1C(=O)c2cc(NC(=O)c3cccc(F)c3)ccc2OC[C@H]2O[C@@H](CC(=O)NCC3CCCCC3)CC[C@H]21`, the max activity was 4.44% (at 0.16 µM), -19.3% (at 5 µM) and -5.09% (at 19.5 µM).

Regarding `CN1C(=O)c2cc(NC(=O)c3cccc(F)c3)ccc2OC[C@@H]2O[C@H](CC(=O)NCC3CCCCC3)CC[C@@H]21`, the max activity (at 19.5 µM unless noted) was -23.6% [at 10 µM]. As to `CC(C)c1cccc(NC(=O)C[C@H]2CC[C@H]3[C@@H](COc4ccc(NS(=O)(=O)c5ccccc5Cl)cc4C(=O)N3C)O2)c1`, the max activity (at 19.5 µM unless noted) was -22.8% [at 10 µM].

(Values after PubChem BioAssay AID1259420 (Broad Institute, 2018).)
